Sampled rows, rich in hits. Any-hit rate of the full collection: about 6.1%.
Gal4-VP16 FLuc = counter-screen for ROR gamma inhibitors: Gal4-VP16 reporter | Drosophila S2 Gal4-VP16 UAS-luciferase, luminescence, 20 h | Potency, µM (titrated, usually from 53.6 µM), inactives show at the top dose activity, negative = inhibition, most hits filed as inhibitors | actives 3.5% (n = 310,000) | AID 2546;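 note: Gal4-VP16 expression switched on by copper sulfate through the metallothionein promoter; % is set by controls: 0 for no effect and ±100 for the full control effect; nearly all actives have a fitted effect of over 50% in size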
ATXN viability = cell viability loss in ATXN counter-screen; S2 cells (HEK-293 line with an ATXN2-luciferase reporter) viability, CellTiter-Fluor protease fluorescence, 24 h; Potency, µM (series often up to 56.7 µM), most hits filed as cytotoxic; actives 0.49% (n = 400,000); AID 651635; note: nearly all actives have a fitted effect of over 40% in size
TGFb SMAD3 inh = TGF-b pathway inhibition; Potency, µM (titrated, usually from 46.1 µM), for the others: top-dose activity, negative = inhibition, usual class: inhibitors; actives 1.2% (n = 410,000); HepG2 CAGA-GFP TGF-b/SMAD3 reporter, GFP fluorescence, 18 h; TGF-beta stimulated, 500 pg/mL final; AID 588855; note: % is set by controls: 0 for no effect and ±100 for the full control effect; nearly all actives have a fitted effect of over 65% in size
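Read-out: total well GFP (ex488/em500-530) summed from mean per-cell fluorescence. Cells: HEPG2 CAGA-GFP, 1% FBS DMEM, 18 h at 37 degrees C with 500 pg/mL final TGF-beta. Unstimulated wells served as the full-inhibition control; stimulated DMSO wells = 0%.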
RORg inh = ROR gamma (mouse) transcription inhibition; actives 5.4% (n = 310,000); P51450; Potency, µM (doses to about 53.6 µM), for the others: top-dose activity change, negative = inhibition, usual class: inhibitors; AID 2551; Drosophila S2 Gal4-RORgamma UAS-luciferase reporter, 20 h; note: % is set by controls: 0 for no effect and ±100 for the full control effect; nearly all actives have a fitted effect of over 60% in size
Target sequence (P51450 whole entry, looked up, the tested form may be a part): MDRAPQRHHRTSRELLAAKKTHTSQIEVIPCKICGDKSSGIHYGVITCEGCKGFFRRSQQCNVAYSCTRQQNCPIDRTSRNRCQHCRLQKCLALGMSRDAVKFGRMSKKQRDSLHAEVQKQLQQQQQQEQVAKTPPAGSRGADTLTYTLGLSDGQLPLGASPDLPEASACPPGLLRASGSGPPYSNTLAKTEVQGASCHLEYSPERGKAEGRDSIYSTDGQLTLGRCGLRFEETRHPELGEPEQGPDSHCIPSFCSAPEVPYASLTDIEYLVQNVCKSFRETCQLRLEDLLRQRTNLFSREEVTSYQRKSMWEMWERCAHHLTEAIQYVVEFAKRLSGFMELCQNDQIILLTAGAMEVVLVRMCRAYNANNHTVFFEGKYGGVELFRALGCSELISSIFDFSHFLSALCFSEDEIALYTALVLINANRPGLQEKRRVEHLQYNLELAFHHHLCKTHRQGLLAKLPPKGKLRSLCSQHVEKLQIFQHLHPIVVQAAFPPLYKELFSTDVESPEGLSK
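Drosophila S2 cells stably expressing Gal4-DBD/mouse RORγ fusion under metallothionein promoter plus UAS-luciferase; compound 1 h, then 700 uM CuSO4 induction for 20 h at ambient temperature; inhibition read as reduced luminescence.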
ATXN2 expr inh = ATXN2 expression inhibition; actives 0.72% (n = 360,000); Potency, µM (highest dose often 57 µM), for the others: at the highest dose activity change, negative = inhibition, usual class: inhibitors; HEK-293 ATXN2-luciferase reporter, luminescence, 24 h; note: % is set by controls: 0 for no effect and ±100 for the full control effect; nearly all actives have a fitted effect of over 55% in size
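ATXN2-luciferase reporter cells (luciferase flanked by upstream and downstream ATXN2 gene portions) were treated 24 h at 37 °C with compounds at up to 57 uM. SteadyGlo luminescence gave expression; GF-AFC fluorescence gave viability.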
HepG2 viability = counter-screen for TGF-b inhibitors: cytotoxicity in HepG2 cells | HepG2 CAGA-GFP viability, ATP luminescence, 18 h | Potency, µM (series often up to 46.1 µM), without a hit: top-dose activity change, negative = cytotoxicity, actives largely listed as cytotoxic | actives 0.76% (n = 410,000) | AID 588856
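HepG2 CAGA-GFP cells (1000/well, DMEM with 1% FBS) received compound, then TGF-beta at 500 pg/mL final, and were incubated 18 hours at 37 degrees C. Viability was read by CellTiter-Glo luminescence. Media-only wells were set as complete cell-killing and DMSO as no toxicity.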
Starred values were filed as active, the others as inactive; i = inactive; ? = inconclusive; · = no result given; ! = not active in a repeat; [ ] = dose if it differs, or a comment. Calls come from the whole dose curve; as a rule, active = well fitted curve in the direction sought with a large enough effect; inconclusive = small, poorly fitted or top-dose-only effect, or another doubt; inactive = no such curve, though single readings can be large; an effect the other way counts as inactive or inconclusive. Potency is the fitted concentration of half-maximal effect.

SMILES | Gal4-VP16 FLuc | ATXN viability | TGFb SMAD3 inh | RORg inh | ATXN2 expr inh | HepG2 viability
COc1ccc(CCNC(=O)c2ccc3nc(N4CCCCC4)sc3c2)cc1OC | ? | ? | -5.9% | 2.24µM* | ? | -27.8%
Cc1c(C(=O)N(C)Cc2cccc3ncccc23)cnn1-c1nccc(-c2ccccc2F)n1 | · | i | · | · | · | ·
O=C(Nc1nccs1)c1c(O)c2c([nH]c1=O)CCCC2 | -5.9% | i | -1.2% | ? | 85.3% | -0.9%
Cc1ccc(CCNC(=O)c2sc3nc4n(c(=O)c3c2C)CCCC4)cc1 | · | · | -2.5% | · | · | -53.3%
CC(C)OC(=O)C1=C(N)N2C(=O)CSC2=C(C(=O)OC(C)C)C1 | -5.1% | i | 3.7% | 10µM* | -2.8% | 10.9%
Clc1ccc(-c2nnc(CSc3nnc(-c4cccs4)n3Cc3ccccc3)o2)cc1 | 17.8µM* | ? | ? | ? | · | -31.7%
Cc1ccc(C)c(CN2C(=O)c3ccccc3Sc3ccc(C(=O)NC4CCCC4)cc32)c1 | · | · | ? | · | · | -4.7%
C/C(=N\NC(=O)c1ccc(O)cc1O)c1cccnc1 | ? | i | 18.3% | 5.62µM* | 13.6% | 3.1%
CCc1ccc(C(c2ccccc2)c2c[nH]c3ccc(C)cc23)s1 (centres undefined) | · | i | ? | · | 7.8% | -36.1%
COc1cc(-c2coc3c(C(=O)NCc4ccc(N(C)C)cc4)cccc23)ccc1O | · | ? | 0.6% | · | ? | -21.9%
CCOc1ccc(C(=O)NCC(c2ccc3c(c2)OCO3)N2CCN(c3ccccc3F)CC2)cc1 (centres undefined) | · | ? | ? | · | -19.5% | -19.8%
CSc1ccc(/C=C/c2ccc3cccc(O)c3n2)cc1 | ? | · | -19.9% | 4.47µM* | 45.9% | -36.9%
CC1CN(C(=O)Nc2ccc(C(=O)NCCc3ccc(Cl)cc3)cc2)c2ccccc2S1 (centres undefined) | · | ? | 14.0% | · | -16.1% | -10.3%
CN(C)S(=O)(=O)c1cccc(NC(=S)NC23CC4CC(CC(C4)C2)C3)c1 | ? | i | ? | 4.47µM* | -24.5% | -16.8%
O=C(CSc1nnc(-c2cccc(F)c2)c(-c2cccc(F)c2)n1)NC1CCCCC1 | · | · | 37.7% | · | · | -4.2%
O=C1OC(c2ccc(F)cc2)=C/C1=C\c1ccc(O)cc1 | ? | i | 0.8% | 6.31µM* | · | -0.6%
CC(C)COc1ccc(CNC(=S)NCc2ccccc2)cc1 | 17.8µM* | ? | ? | 7.08µM* | ? | -35.2%
NC(=S)n1[nH]c(-c2ccccc2)c(N=Nc2ccccc2C(=O)N2CCOCC2)c1=O | -14.1% | ? | 0.8% | 2µM* | -18.8% | -8.8%
O=C1c2ccccc2-c2onc3c(N4CCN(C5CCCCC5)CC4)cc(NCCO)c1c23 | · | · | -21.3% | · | · | -18.2%
CN(C(=O)CSc1nnc(COc2ccccc2)o1)c1ccccc1 | · | i | 4.6% | · | -0.4% | -17.0%
Cc1c2c(nc3ccccc13)CCC(C(C)(C)C)C2 (centres undefined) | ? | i | -10.8% | 3.98µM* | 29.3% | -18.8%
O=C(Nc1ccc(NC(=O)C2CC2)nc1)c1cnccn1 | -14.3% | · | 5.5% | 10.9% | · | 18.3%
CCOc1ccccc1C(=O)Nc1cc2c(cc1N1CCCC1)n(CC)c(=O)n2CC | -6.7% | 14.1µM* | ? | ? | · | -57.7%
COc1cc(C(=O)NC2CCN(C)CC2)ccc1Nc1ncc2c(n1)N(C1CCCC1)CCC(=O)N2C(C)C | · | 28.2µM* | -2.5% | · | 6.11µM*! | -47.5%
O=C(Cc1ccc(Cl)cc1)NNC(=S)NC(=O)c1cccnc1 | -9.5% | i | 8.1% | ? | 8.5% | 0.0%
SMILES | Gal4-VP16 FLuc | ATXN viability | TGFb SMAD3 inh | RORg inh | ATXN2 expr inh | HepG2 viability
Cc1cccc(N2CCN(C(=O)Nc3ccc(F)cc3)CC2C)c1 (centres undefined) | · | i | -1.3% | · | -9.7% | -20.8%
CC/C(=N/NC(=O)c1ccc2c(c1)OCO2)c1ccccc1O | · | ? | 2.51µM* | · | · | -39.4%
Cc1cc(C)cc(NC(=S)Nc2ccc(Cl)c(Cl)c2)c1 | ? | i | ? | 10µM* | ? | -36.1%
COc1ccc(OC)c(NC(=S)N2CCN(C/C=C/c3ccccc3)CC2)c1 | 0.7% | ? | -1.6% | 2.82µM* | -13.6% | -10.4%
CCOC(=O)c1ccccc1NC(=O)Cn1c(=O)n(CCC(=O)N2CCc3ccccc3C2)c(=O)c2ccccc21 | · | ? | ? | · | -21.8% | -16.0%
CC1=C(C(=O)Nc2ccccc2)C(c2cccs2)n2nc(SCc3ccccc3)nc2N1 (centres undefined) | · | i | -3.2% | · | -7.0% | -1.4%
Cc1ccc(C(=O)Nc2nccs2)cc1 | -8.2% | i | 0.0% | ? | 53.0% | -2.1%
Cc1c(NC(=O)Cc2ccc(F)cc2)cccc1-c1nc2cccnc2s1 | · | · | -22.5% | · | · | -2.1%
CC(C)(C)C(=O)NC(=S)NCc1ccccc1 | ? | i | -6.7% | 7.08µM* | -2.0% | -11.3%
Cc1cc(/C=C2\SC(N)=NC2=O)c(C)n1-c1ccc(F)cc1 | -9.3% | i | -10.3% | 11.2% | 17.1% | 12.6µM*
COc1cc(-c2ccc(N=Nc3ccc4c(S(=O)(=O)O)cc(S(=O)(=O)O)c(N)c4c3O)c(OC)c2)ccc1N=Nc1ccc2c(S(=O)(=O)O)cc(S(=O)(=O)O)c(N)c2c1O | ? | i | · | ? | · | ·
O=C(Nc1ccc(N2CCCC2)c(Cl)c1)c1ccc([N+](=O)[O-])o1 | -8.6%[10 µM] | i | ? | ? | 38.8% | -78.7%
O=C(CCl)N1N=C(c2cccs2)CC1c1ccco1 (centres undefined) | ? | · | 11.2µM* | 11.2µM* | 4.23µM* | -89.5%
O=C(N/N=C/c1ccc(-c2cccc(C(F)(F)F)c2)o1)c1ccccc1O | 0.562µM* | ? | -16.7% | 0.282µM* | ? | -15.7%
CCN(Cc1ccccc1)S(=O)(=O)c1ccc(OC)cc1 | -27.5% | ? | ? | 121.8% | -3.7% | -51.2%
